High-throughput results (PubChem BioAssay)
D2 ag-1: human D2 receptor agonism in beta-arrestin assay | P14416 | DiscoveRx PathHunter D2 beta-arrestin, luminescence, 90 min; 100% = 57 uM dopamine signal | activation, % (concentration not given with the values) | 360,000 tested, 0.084% active | AID 624465; in the data active = activation above about 40%
Target sequence (P14416 whole entry, looked up): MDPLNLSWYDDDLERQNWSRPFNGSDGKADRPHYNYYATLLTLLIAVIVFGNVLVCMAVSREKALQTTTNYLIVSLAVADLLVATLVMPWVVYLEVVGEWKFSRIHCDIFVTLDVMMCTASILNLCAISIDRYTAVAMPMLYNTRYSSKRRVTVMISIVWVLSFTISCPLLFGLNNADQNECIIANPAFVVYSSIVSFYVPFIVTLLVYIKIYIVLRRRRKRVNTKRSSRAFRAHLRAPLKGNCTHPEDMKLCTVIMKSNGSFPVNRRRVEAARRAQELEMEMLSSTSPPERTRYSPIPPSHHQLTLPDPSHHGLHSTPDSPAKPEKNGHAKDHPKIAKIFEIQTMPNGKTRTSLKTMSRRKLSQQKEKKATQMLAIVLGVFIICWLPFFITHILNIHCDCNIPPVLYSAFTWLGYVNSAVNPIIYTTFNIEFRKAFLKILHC
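Agonist mode: compounds alone added to overnight-plated D2 PathHunter cells for 90 min at 37 C, with 57 uM final dopamine (EC100) defining full response. Beta-arrestin recruitment detected by chemiluminescent reagent, read after 1 h at ambient temperature.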
D2 PAM-1: potentiates the human D2 dopamine receptor allosterically. P14416. 360,000 tested, 0.23% active. DiscoveRx D2 beta-arrestin cells, luminescence, 90 min; 100% = 57 uM dopamine signal. potentiation, % (concentration not given with the values); in the data active = potentiation above about 50%
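D2 cells co-treated with compound plus 50 nM dopamine (EC20) for 90 min at 37 deg C to detect potentiation. Beta-arrestin recruitment was read as enzyme-fragment luminescence after 1 h at ambient temperature. Full response was set by 57 uM dopamine.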
D2 ag-2: activates the human D2 dopamine receptor; P14416; HEK293 T-REx D2 cells, calcium flux agonist mode; activation, % at 2 µM; 340,000 tested, 0.53% active;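 active = activation over 3 SD above normal in the single-dose calcium agonist read, cut at about 30% in these data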
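Tetracycline-induced HEK293 T-REx cells with force-coupled D2 receptor, plated overnight at 30 C, loaded with no-wash calcium dye. After a 10 s baseline, compound was pin-added and calcium flux read kinetically for 180 s; calcium rises flagged agonists.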
D2 PAM-2: positively modulates the human D2 dopamine receptor allosterically; P14416; HEK293 T-REx D2, calcium flux, EC20 dopamine potentiation; potentiation, % at 10 µM; 340,000 tested, 0.34% active; AID 485347;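 active = potentiation over 3 SD above the plate norm, cut at about 30% in these data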
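Using a no-wash calcium dye in inducible, force-coupled HEK293 Trex cells expressing D2, we tracked fluorescence each second for 180 s after compound, then for 180 s after EC20 dopamine to detect augmented signalling.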
D2 antag: antagonists of human D2 dopamine receptor. P14416. HEK293 TREx D2 cells, calcium flux, dopamine EC80. inhibition, % at 10 µM. 340,000 tested, 2% active; in the data active = inhibition above about 30%; inactive = below that, where a call was filed
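Compounds are added to dye-loaded, induced HEK293 T-REx cells coupled to calcium release via D2; after a 3 min kinetic read an EC80 dopamine stimulus is given and fluorescence is recorded for 3 more min.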
Hits are given with their value. Most compounds without a hit are left out; they make up all but 2.4% or so of the library.

How did O=c1c2cc3c(cc2nc2sc(Nc4ccc(F)c(Cl)c4)nn12)OCO3 do in these assays?
D2 ag-2: inactive; D2 PAM-2: inactive

Results for Cc1cc2c(cc1[N+](=O)[O-])NC(CNC(C)C)CC2 (stereo not given) ?
D2 ag-1: inactive; D2 PAM-1: inactive; D2 ag-2: inactive; D2 PAM-2: inactive; D2 antag: 65

Results for COc1ccc(OC)c(N2CC(O)(c3cccs3)[N+]3=C2SCCC3)c1 (stereo not given) ?
D2 ag-1: inactive; D2 PAM-1: inactive; D2 ag-2: inactive; D2 PAM-2: inactive; D2 antag: 40.0

Results for CSCSC1=C(C#N)C(c2ccc(Cl)cc2)C(C(C)=O)=C(C)N1 (stereo not given) ?
D2 ag-2: inactive; D2 PAM-2: inactive; D2 antag: 31.6

Results for Cc1cccn2c(=O)c3cc(C#N)c(=O)n(-c4nnc(SCc5ccc(F)cc5)s4)c3nc12 ?
D2 PAM-2: inactive

How did N#CC(C#N)=c1ccc2c(c1)N1C3=C(CCCC3)CC3CCCCC31N=2 (stereo not given) do in these assays?
D2 ag-1: inactive; D2 PAM-1: 71; D2 ag-2: inactive; D2 PAM-2: inactive; D2 antag: inactive

How did CCc1cc(=O)n2[nH]c(C)c(-c3ccc(OC)cc3)c2n1 do in these assays?
D2 ag-1: inactive; D2 PAM-1: inactive; D2 ag-2: inactive; D2 PAM-2: inactive; D2 antag: 34

What do the screens show for `COc1ccccc1/C=C1\SC(=S)N(CCC(=O)Nc2nnc(C)s2)C1=O`?
D2 ag-1: inactive; D2 PAM-1: inactive; D2 ag-2: inactive; D2 PAM-2: inactive; D2 antag: 30.8

What do the screens show for `CCN(c1cccc(C)c1)S(=O)(=O)c1cc2c(cc1C)n(C)c(=O)c(=O)n2C`?
D2 ag-2: inactive; D2 PAM-2: inactive

How did Cc1cccc(C)c1OCc1cc(=O)n2c(-c3ccccc3)csc2n1 do in these assays?
D2 ag-2: inactive

How did Cc1ccc(OC(=O)c2cc(-c3ccccc3)nc3ccc(C)cc23)cc1 do in these assays?
D2 ag-2: inactive; D2 PAM-2: inactive

What do the screens show for `CC1CCc2c(sc3nc(-c4cc5cc(Br)ccc5oc4=O)[nH]c(=O)c23)C1` (stereo not given)?
D2 ag-2: inactive; D2 PAM-2: inactive

How did ONC(=Nc1ccc(Cl)cc1)c1ccc(Cl)cc1 do in these assays?
D2 ag-1: inactive; D2 PAM-1: inactive; D2 ag-2: inactive; D2 PAM-2: inactive; D2 antag: inactive

What do the screens show for `CCOC(=O)c1ccc(NC(=O)C(CC)Sc2nnc3c4ccccc4n(C)c3n2)cc1` (stereo not given)?
D2 ag-2: inactive; D2 PAM-2: inactive

How did Cc1ccc(Cl)cc1NC(=O)CN1C(=O)NC(C)(C2CC2)C1=O (stereo not given) do in these assays?
D2 ag-1: inactive; D2 PAM-1: inactive

What do the screens show for `CCOc1ccc(NC(=O)Cn2cc(S(=O)(=O)NC)c(S(=O)(=O)NC)c2)cc1`?
D2 PAM-2: inactive

Results for N#CCSCC(=O)Nc1ccc(Br)cc1 ?
D2 ag-1: inactive; D2 PAM-1: inactive; D2 ag-2: inactive; D2 PAM-2: inactive; D2 antag: inactive

Results for Cc1ccc(/C=C2\SC(=S)N(/N=C/c3cc([N+](=O)[O-])ccc3O)C2=O)o1 ?
D2 ag-1: inactive; D2 PAM-1: inactive; D2 ag-2: inactive; D2 PAM-2: inactive; D2 antag: 32

What do the screens show for `OCCCN1CCN(CCOc2ccccc2-c2ccccc2)CC1`?
D2 ag-1: inactive; D2 PAM-1: inactive; D2 ag-2: inactive; D2 PAM-2: inactive; D2 antag: 67

How did Cc1cc(C)c(NC(=O)COC(=O)c2cccc3c2C(=O)c2ccccc2C3=O)c(C)c1 do in these assays?
D2 ag-1: inactive; D2 PAM-1: 55; D2 ag-2: inactive; D2 PAM-2: inactive; D2 antag: inactive

Results for CCc1ccccc1-n1c(-c2ccncc2)n[nH]c1=S ?
D2 ag-1: inactive; D2 PAM-1: inactive; D2 ag-2: inactive; D2 PAM-2: inactive; D2 antag: 70

How did COc1ccc(NC(=O)C2CCN(C(=O)Nc3ccccc3)CC2)cc1S(=O)(=O)N(C)C do in these assays?
D2 ag-1: inactive; D2 PAM-1: inactive; D2 ag-2: inactive; D2 PAM-2: inactive; D2 antag: 77.2

How did OC1(c2cccs2)CN(c2ccc(Br)cc2)C2=[N+]1CCCS2 (stereo not given) do in these assays?
D2 ag-1: inactive; D2 PAM-1: inactive; D2 ag-2: inactive; D2 PAM-2: inactive; D2 antag: inactive

Results for CC(C)(C)c1ccc(-c2nc(SCC(=O)Nc3ccc(Cl)cc3)[nH]c(=O)c2C#N)cc1 ?
D2 ag-2: inactive; D2 PAM-2: inactive

Results for COc1ccc(OC)c(NC(=O)NCCN2CCN(c3ccccc3)CC2)c1 ?
D2 ag-1: inactive; D2 PAM-1: inactive; D2 ag-2: inactive; D2 PAM-2: inactive; D2 antag: inactive

What do the screens show for `CCOC(=O)c1cc(-c2ccccc2)n(CCCC(=O)Nc2ccccc2C)c1C`?
D2 ag-2: inactive; D2 PAM-2: inactive

Results for O=C(c1ccco1)N1CCN(CCOc2ccc(F)cc2)CC1 ?
D2 ag-1: inactive; D2 PAM-1: inactive; D2 ag-2: inactive; D2 PAM-2: inactive; D2 antag: inactive

What do the screens show for `COc1ccc(Cl)cc1NC(=O)Cn1c(=O)n(Cc2nc(C)no2)c(=O)c2ccccc21`?
D2 ag-2: inactive; D2 PAM-2: inactive

Results for COc1ccc(NC(=O)C2CCCNC2)cc1OCC(C)C (stereo not given) ?
D2 ag-1: inactive; D2 PAM-1: inactive; D2 ag-2: inactive; D2 PAM-2: inactive; D2 antag: inactive

How did CCC(=O)N1CCc2cc(S(=O)(=O)CCC(=O)Nc3ccc(C(C)=O)cc3)ccc21 do in these assays?
D2 ag-1: inactive; D2 PAM-1: inactive; D2 ag-2: inactive; D2 PAM-2: inactive; D2 antag: inactive

How did Cc1cccc(NS(=O)(=O)c2ccc3c(c2)n(C)c(=O)n3C)c1C do in these assays?
D2 ag-2: inactive; D2 PAM-2: inactive

How did Cc1oc(-c2ccccc2F)nc1CSCC(=O)NCc1ccc2c(c1)OCO2 do in these assays?
D2 ag-1: inactive; D2 PAM-1: inactive; D2 ag-2: inactive; D2 PAM-2: 33; D2 antag: inactive

How did Cc1cc(C)n2nc(CCc3nc4nc(C)cc(C)n4n3)nc2n1 do in these assays?
D2 ag-2: inactive; D2 PAM-2: inactive; D2 antag: inactive

What do the screens show for `COc1cc(C(=O)Nc2c(C(=O)O)[nH]c3ccc(C)cc23)cc(OC)c1OC`?
D2 ag-1: inactive; D2 PAM-1: inactive; D2 ag-2: inactive; D2 PAM-2: inactive; D2 antag: 34.3

Results for CNC(=O)c1cnc2sc(N3CCCCCC3)nn2c1=O ?
D2 ag-2: inactive; D2 PAM-2: inactive

Results for CCN(CC)CCCC(C)Nc1c2ccc(Cl)cc2nc2ccc(OC)cc12 (stereo not given) ?
D2 ag-2: inactive; D2 PAM-2: inactive; D2 antag: inactive
